Results on 28 compounds are retold here after PubChem BioAssay (NCATS).

Records with an inconclusive call do not appear. Where a call stands in place of a potency, no number is given. Calls of active or inactive are those of the source. Unless noted, calls follow the shape of the dose curve; as a rule, active = well fitted curve in the direction sought with a large enough effect; inconclusive = small, poorly fitted or top-dose-only effect, or another doubt; inactive = no such curve, though single readings can be large; an effect the other way counts as inactive or inconclusive.

The target of test [1] is Calcium and integrin-binding protein 1 (Homo sapiens) (UniProt Q99828). As to the kind of experiment: Primary qHTS for Identification of Calcium Integrin Binding Protein 1 (CIB1) Competitor (AID 1508620).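 Also: GST tagged CIB1 binding a fluorescein labelled alphaIIb integrin peptide tracer; top concentration of the series differs between compounds.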 Summed up:
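Fluorescence polarization competition: CIB1-GST (1 uM final) preincubated with compound 15 min at room temperature, then FITC-labeled alphaIIb peptide (100 nM final) added for another 15 min. Polarization read at Ex 480/Em 540.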

A short description of test [2]: qHTS to identify inhibitors of the type 1 interferon - major histocompatibility complex class I in skeletal muscle: primary screen against the NCATS Mechanism Interrogation Plate v5.0 (MIPE) Libary (AID 1347411). Also: nearly all actives have a fitted effect of over 65% in size. Also: potency is read from the fitted curve at half-maximal effect. The essentials:
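Immortalized human myoblasts (C25cl48) with HiBit knocked into endogenous HLA-B*08:01 were stimulated with 4 ng/ml IFN-beta and given compounds in 11-point 1:3 titration from 46 uM. After 24 h at 37 C, lytic HiBiT luminescence was read.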

Test [3] can be described thus: Primary qHTS for inhibitors of nuclear receptor binding SET domain protein 2 (NSD2) in an isogenic RCH-ACV NSD2 p.E1099K mutant (9B) (AID 1645876; also: nearly all actives have a fitted effect of over 70% in size; also: potency is read from the fitted curve at half-maximal effect). (In general: In qHTS, concentration-response curves come from the screen itself.)
A short description of test [4]: Primary qHTS for inhibitors of nuclear receptor binding SET domain protein 2 (NSD2) in an RCH-ACV wild type WT cells (2C) (AID 1645877). Also: nearly all actives have a fitted effect of over 70% in size. Also: potency is read from the fitted curve at half-maximal effect.
Test [5] is described as follows: Validation qHTS assay for inhibitors of Activation Induced Cytidine Deaminase (AID): UDG Counterscreen signal (AID 1347427). Summed up:
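Counterscreen read of UDG activity (2 U/mL, 4/3x) in the FRET deamination format with AID (1 uM, 4/3x), DJC20/DJC23 substrates (250 nM, 4x), 4 h at room temperature. NaOH stop, fluorescence at 560 ex/665 em.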

For test [6], the target named is Single-stranded DNA cytosine deaminase (Homo sapiens) (UniProt Q9GZX7). Description: Validation qHTS assay for inhibitors of Activation Induced Cytidine Deaminase (AID): AID signal (AID 1347429). Summed up: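 FRET deamination assay: 1 uM AID (4/3x stock) with UDG, compound up to 114 uM, then 250 nM DJC20/DJC23 substrate (4x stock) for 4 hr at room temperature. NaOH added, 30 min; fluorescence read 540/590 nm.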
Sequence of Single-stranded DNA cytosine deaminase (Homo sapiens) (Q9GZX7 whole entry, looked up): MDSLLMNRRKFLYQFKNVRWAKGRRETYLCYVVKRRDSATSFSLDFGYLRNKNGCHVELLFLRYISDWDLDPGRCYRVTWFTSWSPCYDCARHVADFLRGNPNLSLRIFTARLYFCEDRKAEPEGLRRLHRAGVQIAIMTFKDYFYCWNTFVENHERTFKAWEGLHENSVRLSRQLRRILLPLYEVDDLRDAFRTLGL

In test [7] the target is Calcium and integrin-binding protein 1 (Homo sapiens) (UniProt Q99828). As to the kind of experiment: Confirmatory qHTS for Identification of Calcium Integrin Binding Protein 1 (CIB1) Competitor (AID 1508617). Also: nearly all actives have a fitted effect of over 65% in size. Also: potency is read from the fitted curve at half-maximal effect. The essentials:
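Confirmatory qHTS measures displacement of a FITC-alphaIIb peptide (100 nM) from CIB1-GST (1 uM) by fluorescence polarization. Calcium-containing HEPES buffer, pH 7.4; two 15 min room-temperature incubations.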

The nature of test [8]: Primary qHTS for small molecule stabilizers of the endoplasmic reticulum resident proteome: Secreted ER Calcium Modulated Protein (SERCaMP) assay (AID 1508630). Summed up: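 GLuc-SERCaMP-expressing SH-SY5Y cells, pretreated 16 h with compound, are challenged with thapsigargin to empty ER calcium stores; after 4 h, coelenterazine is added directly to the medium and luminescence is imaged.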

Test [9] has as its target N-terminal Xaa-Pro-Lys N-methyltransferase 1 (Homo sapiens) (UniProt Q9BV86). Description: Confirmatory qHTS for Inhibitors of N-terminal methyltransferase 1 (NTMT1): MTaseGlo Assay (AID 1645874). Also: potency is read from the fitted curve at half-maximal effect; nearly all actives have a fitted effect of over 65% in size. Conditions: NTMT1 enzyme, MTase-Glo SAH luminescence. The essentials: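 Preincubation of NTMT1 (125 nM) plus SAM (100 uM) with test compounds lasted 15 min; methylation of 1 uM SPKRIA then proceeded 30 min in the dark at room temperature. Luciferase signal reported SAH produced.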

Test [10] deals with Cytochrome P450 2D6 (Homo sapiens) (UniProt P10635). Description: Cytochrome P450 family 2 subfamily D member 6 (CYP2D6) small molecule antagonists: luciferase biochemical (cell-free) qHTS assay (AID 1645840; active = well fitted curve in the direction sought with a large enough effect in the repeat runs; an effect the other way counts as inactive or inconclusive; also: potency is read from the fitted curve at half-maximal effect; nearly all actives have a fitted effect of over 55% in size). The essentials:
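P450-Glo luminescent screen: recombinant CYP2D6 enzyme–proluciferin substrate mix preincubated with compound 10 min at room temperature, then NADPH regeneration added for 1 h at room temperature. Detection reagent added for 20 min; luciferin light read as relative luminescence units.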

Test [11] addresses Cytochrome P450 2C9 (Homo sapiens) (UniProt P11712). Description: Cytochrome P450 family 2 subfamily C member 9 (CYP2C9) small molecule antagonists: luciferase biochemical (cell-free) qHTS assay (AID 1645842; active = well fitted curve in the direction sought with a large enough effect in the repeat runs; an effect the other way counts as inactive or inconclusive; also: potency is read from the fitted curve at half-maximal effect; nearly all actives have a fitted effect of over 55% in size). Summed up: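 Luminescence, after 20 min with luciferin detection reagent, reflected CYP2C9 turnover during a 1 h NADPH-driven reaction at 37C. Enzyme-substrate mix contained 0.4% bovine serum albumin and was preincubated with compound 10 min at room temperature.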

The nature of test [12]: Counterscreen qHTS for small molecule stabilizers of the endoplasmic reticulum resident proteome: GLuc-NoTag assay (AID 1508627).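 Also: SH-SY5Y cells given compound then 100 nM thapsigargin to empty ER calcium; series mostly up to about 76 µM.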 The essentials: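 SH-SY5Y cells stably expressing constitutively secreted GLuc (no SERCaMP tag) were pre-incubated 5 h, treated with compound for 19 h, then 100 nM thapsigargin for 4 h at 37C; medium GLuc read by coelenterazine luminescence.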

Sequence of Calcium and integrin-binding protein 1 (Homo sapiens) (Q99828 whole entry, looked up): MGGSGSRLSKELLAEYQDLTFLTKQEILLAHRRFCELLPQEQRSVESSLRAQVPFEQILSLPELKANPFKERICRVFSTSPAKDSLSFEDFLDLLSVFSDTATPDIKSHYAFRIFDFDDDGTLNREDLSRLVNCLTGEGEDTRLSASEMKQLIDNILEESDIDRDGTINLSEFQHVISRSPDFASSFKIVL
Sequence of Cytochrome P450 2D6 (Homo sapiens) (P10635 whole entry, looked up): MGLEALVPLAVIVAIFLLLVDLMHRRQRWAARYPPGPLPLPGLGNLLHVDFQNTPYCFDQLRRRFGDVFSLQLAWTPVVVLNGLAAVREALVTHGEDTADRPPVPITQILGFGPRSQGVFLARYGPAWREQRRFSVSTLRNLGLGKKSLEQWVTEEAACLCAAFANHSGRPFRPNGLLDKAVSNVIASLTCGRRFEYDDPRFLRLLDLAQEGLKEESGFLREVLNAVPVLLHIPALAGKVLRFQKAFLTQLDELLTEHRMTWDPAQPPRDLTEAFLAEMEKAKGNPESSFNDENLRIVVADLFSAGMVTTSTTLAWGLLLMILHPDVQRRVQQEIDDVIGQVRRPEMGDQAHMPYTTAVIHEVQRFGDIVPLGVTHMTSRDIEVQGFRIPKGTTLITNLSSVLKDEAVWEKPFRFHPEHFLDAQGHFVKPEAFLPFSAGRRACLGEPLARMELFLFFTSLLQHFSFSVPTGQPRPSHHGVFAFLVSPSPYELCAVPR
Sequence of N-terminal Xaa-Pro-Lys N-methyltransferase 1 (Homo sapiens) (Q9BV86 whole entry, looked up): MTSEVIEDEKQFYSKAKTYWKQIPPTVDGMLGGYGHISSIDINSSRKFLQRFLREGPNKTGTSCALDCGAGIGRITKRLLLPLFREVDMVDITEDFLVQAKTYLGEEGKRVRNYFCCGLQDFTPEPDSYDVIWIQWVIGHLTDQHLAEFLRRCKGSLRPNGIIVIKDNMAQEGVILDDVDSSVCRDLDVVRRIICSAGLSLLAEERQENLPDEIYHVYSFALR
Sequence of Cytochrome P450 2C9 (Homo sapiens) (P11712 whole entry, looked up): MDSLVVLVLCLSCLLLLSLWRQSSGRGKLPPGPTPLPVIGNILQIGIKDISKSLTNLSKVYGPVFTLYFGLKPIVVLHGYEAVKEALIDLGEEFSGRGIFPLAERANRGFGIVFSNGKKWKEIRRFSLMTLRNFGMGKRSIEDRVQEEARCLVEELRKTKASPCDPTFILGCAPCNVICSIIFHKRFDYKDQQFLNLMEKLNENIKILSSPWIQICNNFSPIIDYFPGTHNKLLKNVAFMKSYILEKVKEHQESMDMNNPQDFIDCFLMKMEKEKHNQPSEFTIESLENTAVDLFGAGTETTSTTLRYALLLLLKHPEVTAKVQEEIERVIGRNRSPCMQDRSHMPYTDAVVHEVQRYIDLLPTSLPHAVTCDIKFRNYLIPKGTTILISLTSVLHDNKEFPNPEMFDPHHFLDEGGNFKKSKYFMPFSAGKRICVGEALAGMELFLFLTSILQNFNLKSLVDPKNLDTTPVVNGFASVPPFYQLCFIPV

Take `Cn1cc(C2=C(c3c4n(c5ccccc35)CCC(CN)C4)C(=O)NC2=O)c2ccccc21` (stereo not given): the Potency result in test [1] is “inactive”.
`NC(=O)Nc1sc(-c2ccc(F)cc2)cc1C(N)=O`: the values for the Potency in test [2], in [3] and in test [4] were 1650 nM (active), 3320 nM (active) and 3720 nM (active), respectively. Also, the Potency result in [1] is “inactive”.
For the compound `NC(=O)c1ncn([C@@H]2O[C@H](CO)[C@@H](O)[C@@H]2O)c1N`, in [1], the Potency entry is “inactive”.
As for `C=CC(=O)Nc1cccc(Nc2nc(NC3CCC(N(C)C)CC3)nc3c2ncn3C(C)C)c1` (stereo not given), the Potency entry in [1] is “inactive”.
Take `COc1ccc2cc([S+]([O-])Cc3ncc(C)c(OC)c3C)nc2c1`: the outcome in [5] and in test [6] was inactive. Further, the Potency result in test [1] was “inactive”.
As to `CN(N=O)C(=O)N[C@H]1C(O)OC(CO)[C@@H](O)[C@H]1O` (stereo not given in full), the Potency result in test [1] is “inactive”.
For `CN1CCCN(C(=O)c2cccc(-c3ccc(C=C4C(=O)Nc5ccc(Cl)cc54)o3)c2)CC1`, the Potency in [7] is 35500 nM (active); in [9] it was 9160 nM (active); in test [3], 206 nM (active); in [4], 184 nM (active). Moreover, in test [8], the result was inactive.
On to `CC1(C)[C@H](O[C@H]2O[C@H](C(=O)O)[C@@H](O)[C@H](O)[C@H]2O[C@@H]2O[C@H](C(=O)O)[C@@H](O)[C@H](O)[C@H]2O)CC[C@@]2(C)[C@H]1CC[C@]1(C)[C@H]2C(=O)C=C2[C@H]3C[C@@](C)(C(=O)O)CC[C@]3(C)CC[C@]21C`, for which the Potency result in [1] is “inactive”.
On to `C=CC(=O)N1CCc2ccc(-n3c(=O)ccc4cnc5ccc(-c6cnn(C)c6)cc5c43)cc21`, for which the Potency in test [2] is 806 nM (active); in test [3], 363 nM (active); in test [4], 323 nM (active). Moreover, the Potency entry in test [1] is “inactive”.
In the case of `CN[C@H](CC(C)C)C(=O)N[C@H]1C(=O)N[C@@H](CC(N)=O)C(=O)N[C@@H]2C(=O)N[C@H]3C(=O)N[C@H](C(=O)N[C@H](C(=O)O)c4cc(O)cc(O)c4-c4cc3ccc4O)[C@H](O)c3ccc(c(Cl)c3)Oc3cc2cc(c3O[C@@H]2O[C@H](CO)[C@@H](O)[C@H](O)[C@@H]2O[C@H]2C[C@](C)(N)[C@H](O)[C@H](C)O2)Oc2ccc(cc2Cl)[C@H]1O`, the compound was called inactive in test [5] and in test [6]. Besides, in [1], the Potency result was “inactive”.
Take `C[C@H](NCc1ccc2c(c1)nc(NC(=O)c1ccc(-c3cn[nH]c3)s1)n2CCc1ccccc1)C(C)(C)C`: the Potency result in test [1] is “inactive”. Moreover, the result in test [8] was inactive.
As for `NC(=O)c1ncn([C@@H]2O[C@H](CO)[C@@H](O)[C@@H]2O)c1O`, the Potency entry in [7] and in test [1] was “inactive” throughout. In test [8], the result was inactive.
On to `O=c1[nH]c(=O)n([C@H]2C[C@@H](O)[C@@H](CO)O2)cc1C=CBr`, for which the compound was called inactive in test [5], in [6] and in test [8]. In addition, the Potency entry in test [1] is “inactive”.
For `CCOC(=O)[C@H](CCc1ccccc1)N[C@@H](C)C(=O)N1[C@@H](C(=O)O)C[C@H]2CCC[C@@H]21`, in test [1], the Potency result is “inactive”.
Regarding `C[C@@H](NCc1cc2ccccc2[nH]1)c1cccc2ccccc12`, in [7], the Potency entry is “inactive”. The result in test [8] was inactive. Also, the Potency was 95.2 nM (active) in test [10], 10700 nM (active) in [11], 16600 nM (active) in [3] and 14800 nM (active) in test [4].
For the compound `OCCN1C[C@H](O)[C@@H](O)[C@H](O)[C@@H]1CO`, the Potency entry in test [1] was “inactive”.
Turning to `CC(=O)ON=C1C(c2c(O)[nH]c3cc(Br)ccc23)=Nc2ccccc21`, in test [1], the Potency result is “inactive”.
Regarding `Nc1nc(=O)n([C@H]2CSC(CO)O2)cc1F` (stereo not given in full), the Potency result in [1] was “inactive”. Besides, in test [8], the result was inactive.
In the case of `COc1cccc2c1C(=O)c1c(O)c3c(c(O)c1C2=O)C[C@@](O)(C(=O)CO)C[C@@H]3O[C@H]1C[C@H](N)[C@@H](O)[C@H](C)O1`, the Potency is 829 nM (active) in test [2], 66.1 nM (active) in test [3] and 46.8 nM (active) in test [4]. In addition, the outcome in test [8] was inactive.
Regarding `Nc1cccc2c1C(=O)N(C1CCC(=O)NC1=O)C2=O` (stereo not given), the Potency result in test [2] is “inactive”. Also, the outcome in test [8] was inactive.
For `CN(C)c1ccc2cc(C(=O)N[C@@H](CCCN=C(N)CCl)C(=O)NCc3ccccc3)ccc2c1`, the Potency in [2] is 20800 nM (active). The Potency result in test [1], in [3] and in test [4] was “inactive” each time.
On to `O=C(O)C=Cc1ccc(Cn2ccnc2)cc1`, for which the Potency entry in [1] was “inactive”.
Regarding `C=CC[C@@H]1C=C(C)C[C@H](C)C[C@H](OC)[C@H]2O[C@@](O)(C(=O)C(=O)N3CCCC[C@H]3C(=O)O[C@H](C(C)=C[C@@H]3CC[C@H](O)[C@H](OC)C3)[C@@H](C)[C@@H](O)CC1=O)[C@@H](C)C[C@@H]2OC`, the Potency result in test [1] was “inactive”. Moreover, the outcome in [12] was inactive.
For `Cc1cnn(C)c1C(=O)Nc1cc(Nc2ccc3c(C=Cc4ccccn4)n[nH]c3c2)ccc1F`, in test [1], the Potency result is “inactive”.
Same read-out and setting: for `CC[C@H]1OC(=O)[C@H](C)[C@@H](O[C@H]2C[C@@](C)(OC)[C@@H](O)[C@H](C)O2)[C@H](C)[C@@H](O[C@@H]2O[C@@H](C)C[C@H](N(C)C)[C@@H]2O)[C@](C)(O)C[C@@H](C)C(=O)[C@H](C)[C@@H](O)[C@]1(C)O` the value was “inactive”.
`OC[C@@H](O)[C@@H](O)[C@H](O)[C@@H](O)CO`: the Potency entry in [2], in test [1], in test [3] and in test [4] was “inactive” in each case.
In the case of `COC1=C(OC)C(=O)C(CC=C(C)CCC=C(C)CCC=C(C)CCC=C(C)CCC=C(C)CCC=C(C)CCC=C(C)CCC=C(C)CCC=C(C)CCC=C(C)C)=C(C)C1=O`, in test [1], the Potency result is “inactive”.
Regarding `N#CC(=Cc1ccc(O)c(O)c1)C(=O)NCc1ccccc1`, in test [1], the Potency result is “inactive”.
